Bioassay records: PubChem, Broad Institute
GSIS activator = GLuc luminescence reporter in INS-1E cells, primary screen for activators of glucose-dependent secretion of insulin; AID 743287, 2014; activation, % at 16.6 µM; 0.61% of 370,000 active; INS-1E GLuc reporter insulin secretion, 2-3 h;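 active = lowest replicate activation of at least 40%, so every replicate reaches that level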;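 also: 0% = median of neutral control wells and 100% = median of IBMX positive control wells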
PGC1a acetyl inh = inhibitors of PGC1a acetylation signal, primary screen, cell-based, U2OS, AlphaScreen, inhibitor mode. AlphaScreen anti-acetyl-lysine; with virally co-expressed GCN5 acetyltransferase. inhibition, % at 15.6 µM. 0.17% of 350,000 active. AID 651687, 2012;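 active = every replicate shows inhibition of at least 40%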;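 also: 0% = neutral control wells and 100% = positive control wells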
EWS-Fli block = EWS/Fli-driven NR0B1 reporter inhibitors, primary screen, A673 cells, NR0B1 luciferase, luminescence, MLPCN library; 0.67% of 350,000 active; viability-normalised; inhibition, % at 12.6 µM;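 active = mean inhibition of at least 50% after viability correction, with every replicate also passing that limit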;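 also: firefly luciferase signal divided by Alamar Blue viability fluorescence both relative to DMSO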
CFTR F508del cor = F508del CFTR correction, initial screen, CFBE line, single point. CFBE cells, YFP halide quenching; stimulated with forskolin plus potentiator P3; % fluorescence drop versus neutral controls. activity (quench increase), % at 7.58 µM. 0.36% of 350,000 active. AID 720511, 2013;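 active = mean added fluorescence quench of at least 8% versus neutral control, with both replicates also reaching 8%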;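 also: cells transiently co-express mutant CFTR-F508del with the halide-sensitive YFP; corrector assay measuring rescue of mutant channel to the surface after 24 h compound exposure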
HIV Env fusion = inhibitors of HIV-1 Env-driven cell-cell fusion, primary screen, HeLa-JRFL effector, CEM21 target cells, luciferase; inhibition, % at 12.3 µM; AID 651610, 2012; 1.1% of 360,000 active;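 active = mean replicate inhibition score of at least 50 and every replicate individually at or above 50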;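 also: 0% = plate neutral controls and 100% = maraviroc near 300 nM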
PAX8 reporter = inhibitors of PAX8-driven TPO luciferase reporter, primary screen, RMG-I cells, single concentration; inhibition, % at 12.6 µM; 1.2% of 360,000 active; SteadyGlo, 24 h;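 active = mean replicate inhibition at least 60% with every replicate also reaching 60%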;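 also: luciferase light reporting Pax8 driven TPO promoter activity; plate controls were median of neutral control wells for no effect and mitoxantrone controls for full effect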
Starred values were filed as active, the others as inactive; i = inactive; ? = inconclusive; · = not tested or not shown; ! = not confirmed by another sample; [ ] = remark or other dose. Rows were chosen to be rich in hits. Some 2.7% of all compounds tested hit in one or more screens of this group.

SMILES	GSIS activator	PGC1a acetyl inh	EWS-Fli block	CFTR F508del cor	HIV Env fusion	PAX8 reporter
Oc1ccc(C[C@H]2CNC(=S)N2CC2CCCN2C[C@H](Cc2ccc(O)cc2)N2C[C@H](Cc3ccc(O)cc3)N(CC3CCCCC3)C2=S)cc1 (some centres not stated)	-37.5	-7.7	11.8	0.6	91.0*	90.8*
COC(=O)Nc1ccc(=O)n(Cc2c(Cl)cccc2Cl)c1	·	7.1	·	·	49.7*	19.2
Cc1ccc(C(=O)N(Cc2ccco2)c2c(N)n(Cc3ccccc3)c(=O)[nH]c2=O)cc1	·	-1.9	-1.9	1.0	12.1	-4.0
COCc1ccc(C(=O)NC2CCSc3ccccc32)cc1 (configuration not stated)	75.8*	29.9	-19.0	0.1	-5.8	-19.7
O=C(O)c1ccc(COc2ccccc2Cl)cc1	0.8	1.1	·	·	-61.5	·
O=C(C[C@H]1C=C[C@@H](NS(=O)(=O)c2ccccc2)[C@@H](CO)O1)N1CCN(c2ccccc2)CC1	-2.1	9.8	-9.5	-2.1	·	3.9
O=S(=O)(c1ccc(NC(=S)N2CCN(c3ccccc3F)CC2)cc1)N1CCOCC1	-5.5	-0.6	9.4	-2.3	58.8*	18.2
Cc1ccc(/C=N/NC(=O)c2ccccn2)o1	5.4	2.4	-49.4	-3.3	·	120.2*
O=C(Nc1nc2cc3c(cc2s1)OCCO3)C1=COCCO1	-3.7	3.8	89.3*	0.5	64.0*	94.0*
COc1cccc(S(=O)(=O)N[C@H]2CC[C@H](CCn3cc(-c4ccccn4)nn3)O[C@H]2CO)c1	-10.1	6.8	-4.7	1.0	0.2[16.7 µM]	-5.4
COC(=O)c1c(C)[nH]c(C(=O)/C=C/c2ccccc2)c1C	55.9*	·	·	·	·	·
Cc1nc(C(=O)Nc2ccc(Cl)cc2)sc1C1(C)CC(c2cccc([N+](=O)[O-])c2)=NO1 (configuration not stated)	6.6	·	17.7	-2.3	55.0*	6.0
O=C(CCS(=O)(=O)Cc1ccccc1)Nc1nnc(C(F)(F)F)s1	-15.6	0.0	-48.6	3.9	6.8	38.1
CO[C@@H](CN(C)S(=O)(=O)c1ccc(F)cc1)[C@H](C)CN([C@@H](C)CO)S(=O)(=O)c1cccc(Cl)c1	-20.0	-7.9	9.2	2.1	·	·
COc1ccc2c3c(n(C)c2c1)[C@@H](CO)N(C(=O)C1CCC1)CC31CCN(Cc2cccc(F)c2)CC1	-19.4	·	32.9	3.6	·	35.2
COc1cccc(-c2ccc([C@@H]3[C@H]4CN(C(=O)C5CCCCC5)CC(=O)N4[C@H]3CO)cc2)c1	-7.6	-1.9	-4.3	-0.2	·	-12.4
C[C@H]1CN([C@@H](C)CO)C(=O)c2cccc(NC(=O)Nc3cccc4ccccc34)c2O[C@H]1CN(C)Cc1ccc(-c2ccccc2)cc1	11.0	-8.2	7.6	1.2	-9.7[16.7 µM]	·
Cc1ccc(-c2cnc3c(c2)C(=O)N([C@H](C)CO)C[C@H](C)[C@H](CN(C)S(C)(=O)=O)O3)cc1	-1.2	15.7	-12.9	-2.4	-10.4[16.7 µM]	-12.5
Cc1ccccc1S(=O)(=O)N1C[C@H](O)COC[C@H]2O[C@@H](CC(=O)NCc3ccccc3Cl)CC[C@@H]21	1.0	-8.4	-4.7	-1.2	57.4*[16.7 µM]	3.6
COC(=O)[C@@]1(Cc2ccccc2)[C@H]2C(=O)N(Cc3ccccc3)C(=O)[C@H]2[C@H]2CN=C(SCc3ccc(C#N)cc3)N21	-18.6	0.8	-1.8	2.5	69.2*	34.1
CN1CCN(C2Cc3ccccc3Sc3ccc(Cl)cc32)CC1 (configuration not stated)	·	-15.2	11.1	-2.6	11.1	-7.1
OC(c1cccc(OCc2ccccc2)c1)c1nnc(-c2ccccc2)o1 (configuration not stated)	·	5.2	·	·	73.3*	25.7
O=C(Nc1nc2ccccc2[nH]1)c1ccccc1F	10.9	14.4	·	·	74.6*	·
CC1CCC(C(C)C)C(OC(=O)Cn2c(-c3ccc(Br)cc3)[n+](C)c3ccccc32)C1 (configuration not stated)	275.3*	-45.1	21.0	1.0	58.1*!	100.4*
CCCCCCCCCCOC(=O)Cn1c(COc2ccccc2C)[n+](C)c2ccccc21	138.8*	·	·	·	·	·
SMILES	GSIS activator	PGC1a acetyl inh	EWS-Fli block	CFTR F508del cor	HIV Env fusion	PAX8 reporter
COc1ccc(NC(=O)Nc2ccc3c(c2)C(=O)N([C@H](C)CO)C[C@@H](C)[C@@H](CN(C)Cc2ccccc2)OCCCC[C@H](C)O3)cc1	-24.1	5.4	?	-0.6	0.4[16.7 µM]	-3.9
COc1ccccc1C#Cc1cnc2c(c1)C(=O)N([C@@H](C)CO)C[C@H](C)[C@@H](CN(C)C)O2	-2.4	2.1	13.0	-2.8	-7.2[16.7 µM]	·
CCS(=O)(=O)c1nc(S(=O)(=O)c2ccc(C)cc2)c(N2CCN(CCO)CC2)s1	6.9	1.4	·	-3.0	4.3	22.8
C[C@@H]1CN([C@H](C)CO)C(=O)c2cccc(NS(C)(=O)=O)c2O[C@@H]1CN(C)S(=O)(=O)c1ccccc1	1.9	-9.0	1.9	-1.6	3.0[16.7 µM]	·
O=C(c1ccc2c(c1)OCO2)N1C[C@H]2[C@@H](c3ccccc31)[C@@H](CO)N2Cc1ccccc1Cl	-20.6	-15.6	3.9	1.4	·	14.0
CC(NC(=O)C12CC3CC(C)(CC(C)(C3)C1)C2)c1ccncc1 (configuration not stated)	-0.7	0.0	-7.7	-2.0	64.8*	-0.2
CCCOc1ccc(C(=O)NC2CCSc3ccccc32)cc1 (configuration not stated)	-6.3	-10.2	-15.7	1.8	-13.1	6.3
CC(C)C(=O)Nc1ccc2c(c1)C(=O)N(C)[C@@H]1CC[C@@H](CC(=O)O)O[C@H]1CO2	10.3	9.3	2.3	-1.0	8.7[16.7 µM]	-18.8
CC(=O)Nc1nc(COc2ccccc2)cs1	·	3.7	·	·	-90.6	·
